Measured values from PubChem BioAssay AID1159580 (chemical genetic matrix, 2015).
About 2,000 (36%) of roughly 5,500 compounds were called active. Roughly 18% stayed inconclusive and do not appear here. No stated cut-off is given here; in the data, active means normalized growth mostly below about 0.91 (no sharp cut-off); inconclusive means no clear call, values can overlap the other calls; inactive means mostly above about 0.92. Some of the results follow.

Assay: chemical genetic growth profiling, strain panel (AID 1159580);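 further: tested at 20 µM; growth read once vehicle control cultures reached saturation at 30 °C; 1 = growth at the plate median or of vehicle wells; lower values mean less growth of the strain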
Conditions: growth OD

Measured: normalized growth

CN(C)c1ccc(C(=O)NN)cc1
inactive: S. cerevisiae deletion strains, locus YAL013W, strain DEP1, hits give low values 1.02 | S. cerevisiae deletion strains, locus YBR229C, strain ROT2, hits give low values 1.02 | S. cerevisiae deletion strains, locus YDL101C, strain DUN1, hits give low values 1.02 | S. cerevisiae deletion strains, locus YDL134C, strain PPH21, hits give low values 1.01 | S. cerevisiae deletion strains, locus YDR150W, strain NUM1, hits give low values 0.924 | S. cerevisiae deletion strains, locus YEL061C, strain CIN8, hits give low values 0.99 | S. cerevisiae deletion strains, locus YGR078C, strain PAC10, hits give low values 1.01 | S. cerevisiae deletion strains, locus YHR030C, strain SLT2, hits give low values 1.08 | S. cerevisiae deletion strains, locus YHR087W, strain rtc3, hits give low values 1.03 | S. cerevisiae deletion strains, locus YJL187C, strain SWE1, hits give low values 1.01 | S. cerevisiae deletion strains, locus YJR043C, strain POL32, hits give low values 1.02 | S. cerevisiae deletion strains, locus YJR075W, strain HOC1, hits give low values 1 | S. cerevisiae deletion strains, locus YKL190W, strain CNB1, hits give low values 1.01 | S. cerevisiae deletion strains, locus YLR039C, strain RIC1, hits give low values 1.14 | S. cerevisiae deletion strains, locus YLR058C, strain SHM2 (second series), hits give low values 1.02 | S. cerevisiae deletion strains, locus YLR085C, strain ARP6, hits give low values 0.96 | S. cerevisiae deletion strains, locus YLR262C, strain YPT6, hits give low values 1.15 | S. cerevisiae deletion strains, locus YML094W, strain GIM5, hits give low values 1.01 | S. cerevisiae deletion strains, locus YMR219W, strain ESC1, hits give low values 1.01 | S. cerevisiae deletion strains, locus YMR263W, strain SAP30, hits give low values 0.992 | S. cerevisiae deletion strains, locus YNL153C, strain GIM3, hits give low values 1.02 | S. cerevisiae deletion strains, locus YNL298W, strain CLA4 (second series), hits give low values 1 | S. cerevisiae deletion strains, locus YNL322C, strain KRE1, hits give low values 1 | S. cerevisiae deletion strains, locus YNR030W, strain Alg12, hits give low values 1.01 | S. cerevisiae deletion strains, locus YPL055C, strain LGE1, hits give low values 0.954 | S. cerevisiae deletion strains, locus YPL241C, strain CIN2, hits give low values 0.997 | S. cerevisiae deletion strains, locus YPR135W, strain CTF4, hits give low values 1 | S. cerevisiae strains, strain wild type, hits give low values 1.02
